Laboratory results taken from the supplement of paper PMC3545927.
The list shows a part of the results. The hit rate among all sequences tested is not known here.

B1: HC540 (peptide)
chain: CALAGTHGLVAGNASASA
B2: HC420 (peptide)
chain: CATDRSGAPTAGNASASA
B3: HC1555 (peptide)
chain: CANVSVAHDGAGNASASA
B4: HC534 (peptide)
chain: CAALENLVILAGNASASA
B5: FS-2260 (peptide)
chain: CARIKKSKMIAGNASASA
B6: FS-2254 (peptide)
chain: CAREKRGNGWAGNASASA
B7: FS-1722 (peptide)
chain: CARIKRMVFKAGNASASA
B8: FS-2669 (peptide)
chain: CARFWRSTGFAGNASASA
B9: FS-1680 (peptide)
chain: CARAKKIFGWAGNASASA
B10: FS-2930 (peptide)
chain: CARGARVVFKAGNASASA
B11: FS-2261 (peptide)
chain: CARIKRAGGFAGNASASA
B12: FS-3209 (peptide)
chain: CARSLRSEFKAGNASASA
B13: FS-2149 (peptide)
chain: CARIKRAEGWAGNASASA
B14: HC1821 (peptide)
chain: CADNMEECSQAGNASASA
B15: HC644 (peptide)
chain: CALAVAVEPVAGNASASA
B16: HC1275 (peptide)
chain: CAANLLWRQEAGNASASA
B17: FS-2639 (peptide)
chain: CARAKRSPKHAGNASASA
B18: FS-2728 (peptide)
chain: CARNKRIWASAGNASASA
B19: HC1650 (peptide)
chain: CADIYHSVSHAGNASASA
B20: FS-2250 (peptide)
chain: CARAKRGNIHAGNASASA
B21: FS-3009 (peptide)
chain: CARNKRQSKSAGNASASA
B22: FS-3007 (peptide)
chain: CARNKRLSISAGNASASA
B23: FU4 (peptide)
chain: CARNKRNSKMAGNASASA
B24: FS-2544 (peptide)
chain: CARAKRAVSHAGNASASA
B25: FS-1886 (peptide)
chain: CARAPRSVGGAGNASASA
B26: FS-2397 (peptide)
chain: CARNKRNSKMAGNASASA
B27: HC2001 (peptide)
chain: CANVCCSMSYAGNASASA
B28: NG10 (peptide)
chain: CAMHLQGPEDAGNASASA
B29: HC862 (peptide)
chain: CALAAKLVALAGNASASA
B30: HC1315 (peptide)
chain: CAPVVHGCPLAGNASASA
B31: HC442 (peptide)
chain: CAVCGAPPCVAGNASASA
B32: HC151 (peptide)
chain: CAEVVTKTWVAGNASASA
B33: HC567 (peptide)
chain: CAEVAASCGGAGNASASA
B34: HC1226 (peptide)
chain: CAHRFAPPCKAGNASASA
B35: FS-2640 (peptide)
chain: CARAKRSVHFAGNASASA
B36: FS-2128 (peptide)
chain: CARAKKGLGMAGNASASA
B37: FS-3181 (peptide)
chain: CARAKRSSKMAGNASASA
B38: HC1906 (peptide)
chain: CATTPCSGMWAGNASASA
B39: HC980 (peptide)
chain: CAHPVTKYIMAGNASASA
B40: FS-807 (peptide)
chain: CAKAEREKRKAGNASASA
B41: FS-1470 (peptide)
chain: CAPAKRPKRKAGNASASA
B42: FS-913 (peptide)
chain: CAPTARPKRKAGNASASA
B43: FS-836 (peptide)
chain: CAPAQRTKRKAGNASASA
B44: FS-1876 (peptide)
chain: CAAFRRGVTKAGNASASA
B45: HC738 (peptide)
chain: CAPRPISYLKAGNASASA

Target: furin, P09958
Sequence (P09958 whole entry): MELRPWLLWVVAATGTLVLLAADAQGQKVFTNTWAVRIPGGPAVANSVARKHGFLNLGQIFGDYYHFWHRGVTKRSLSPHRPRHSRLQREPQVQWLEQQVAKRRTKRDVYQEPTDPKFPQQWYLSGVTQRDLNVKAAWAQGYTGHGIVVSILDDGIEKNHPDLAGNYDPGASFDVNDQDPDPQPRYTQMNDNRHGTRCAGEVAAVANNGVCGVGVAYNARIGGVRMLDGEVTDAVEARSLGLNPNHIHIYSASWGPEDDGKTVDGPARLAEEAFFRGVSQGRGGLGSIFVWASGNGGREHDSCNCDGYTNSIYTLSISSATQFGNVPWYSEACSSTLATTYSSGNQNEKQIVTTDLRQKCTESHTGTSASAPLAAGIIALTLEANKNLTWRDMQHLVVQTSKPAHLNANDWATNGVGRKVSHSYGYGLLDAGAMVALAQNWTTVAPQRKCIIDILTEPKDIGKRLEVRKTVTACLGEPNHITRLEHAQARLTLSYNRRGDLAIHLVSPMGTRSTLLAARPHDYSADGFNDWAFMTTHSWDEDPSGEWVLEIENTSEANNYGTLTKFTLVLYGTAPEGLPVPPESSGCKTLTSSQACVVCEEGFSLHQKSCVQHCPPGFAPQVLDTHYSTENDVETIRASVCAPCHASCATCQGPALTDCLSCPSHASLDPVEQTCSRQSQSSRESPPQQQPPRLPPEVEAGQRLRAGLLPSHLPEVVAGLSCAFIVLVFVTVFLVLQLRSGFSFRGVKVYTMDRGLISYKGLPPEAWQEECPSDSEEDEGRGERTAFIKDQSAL
Test: furin cleavage Z-score vs untreated control; higher = more cleavage, active = 3.5 or more, inactive = 1 or less, 8 variable residues between constant flanks
How it was run: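 Read counts from sequencing released DNA gave abundance for each bead-bound 8-mer peptide–cDNA fusion cut by purified furin over 7.5, 15 or 30 min. The cleavage Z-score compares log counts with furin-free reactions after lowess adjustment and median absolute deviation scaling.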
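Further: purified furin at 1:10 enzyme:substrate in 50 mM HEPES pH 7.5.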

Row | Sequence | furin cleavage Z-score (7.5 min) | furin cleavage Z-score (15 min) | furin cleavage Z-score (30 min)
1 | B1 | 0.465 (inactive) | 1.56 | 0.729 (inactive)
2 | B2 | -0.957 (inactive) | -0.534 (inactive) | 0.262 (inactive)
3 | B3 | 0.322 (inactive) | -0.558 (inactive) | 0.0108 (inactive)
4 | B4 | -0.644 (inactive) | -1.06 (inactive) | -0.181 (inactive)
5 | B5 | -0.171 (inactive) | 1.16 | -0.504 (inactive)
6 | B6 | -0.781 (inactive) | 0.97 (inactive) | 2.15
7 | B7 | 5.13 (active) | 5.7 (active) | 8.11 (active)
8 | B8 | 0.601 (inactive) | 1.09 | 0.345 (inactive)
9 | B9 | 1.69 | 0.732 (inactive) | 0.406 (inactive)
10 | B10 | -2.06 (inactive) | -1.04 (inactive) | -0.554 (inactive)
11 | B11 | 6.34 (active) | 8.63 (active) | 7.18 (active)
12 | B12 | -0.188 (inactive) | -0.988 (inactive) | 0.991 (inactive)
13 | B13 | 6.5 (active) | 7.28 (active) | 7.15 (active)
14 | B14 | -1.18 (inactive) | -0.208 (inactive) | -1.08 (inactive)
15 | B15 | 0.342 (inactive) | -1.7 (inactive) | -0.692 (inactive)
16 | B16 | 1.65 | 1.09 | 0.698 (inactive)
17 | B17 | 5.3 (active) | 6.19 (active) | 6.5 (active)
18 | B18 | 0.843 (inactive) | 1.63 | -0.176 (inactive)
19 | B19 | -2.02 (inactive) | -1.09 (inactive) | -0.935 (inactive)
20 | B20 | 0.0194 (inactive) | 0.245 (inactive) | 1.46
21 | B21 | 3.6 (active) | 6.73 (active) | 6.06 (active)
22 | B22 | 0.116 (inactive) | -1.14 (inactive) | 0.746 (inactive)
23 | B23 | 5.8 (active) | 8.1 (active) | 7.99 (active)

Row | Sequence | furin cleavage Z-score (7.5 min) | furin cleavage Z-score (15 min) | furin cleavage Z-score (30 min)
24 | B24 | 7.56 (active) | 8.33 (active) | 7.62 (active)
25 | B25 | -0.25 (inactive) | 0.302 (inactive) | 0.769 (inactive)
26 | B26 | 6.32 (active) | 8.34 (active) | 7.25 (active)
27 | B27 | 0.0522 (inactive) | 1.55 | 1.28
28 | B28 | 0.395 (inactive) | -0.679 (inactive) | -0.939 (inactive)
29 | B29 | 1.87 | -0.745 (inactive) | 0.749 (inactive)
30 | B30 | -0.719 (inactive) | -0.657 (inactive) | -0.124 (inactive)
31 | B31 | 1.21 | 0.519 (inactive) | 0.314 (inactive)
32 | B32 | -0.0944 (inactive) | 0.88 (inactive) | -0.37 (inactive)
33 | B33 | -0.691 (inactive) | -0.994 (inactive) | -0.368 (inactive)
34 | B34 | -2.1 (inactive) | -0.755 (inactive) | 0.739 (inactive)
35 | B35 | -0.56 (inactive) | -0.574 (inactive) | 1.29
36 | B36 | 1.05 | 0.216 (inactive) | 0.932 (inactive)
37 | B37 | 5.7 (active) | 7.55 (active) | 8.74 (active)
38 | B38 | 0.488 (inactive) | 0.804 (inactive) | -1.44 (inactive)
39 | B39 | -1.79 (inactive) | 0.202 (inactive) | -0.88 (inactive)
40 | B40 | 0.64 (inactive) | 0.758 (inactive) | 1.86
41 | B41 | 11.2 (active) | 12 (active) | 9.89 (active)
42 | B42 | 4.97 (active) | 4.54 (active) | 4.32 (active)
43 | B43 | 10.3 (active) | 11.5 (active) | 9.82 (active)
44 | B44 | -0.242 (inactive) | -0.144 (inactive) | -1.52 (inactive)
45 | B45 | 0.812 (inactive) | 1.42 | 0.555 (inactive)
